Screening data (PubChem)
CaV13 FRET inh = Primary screen for inhibitors of IQ motif and Ca2+-dependent inactivation inhibitor domain binding in CACNA1D, Förster resonance energy transfer in living cells, …; HEK cells, CFP/YFP FRET ICDI-IQ, plate reader, 10 min; percent FRET-ratio fall versus neutral wells; inhibition, % at 12.3 µM; 340,000 tested, 0.098% active;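 active = mean replicate inhibition of at least 30% and at least 1% of replicates passing that level; inconclusive = only one of the two criteria is met; inactive = neither criterion is met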;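 note: 0% = median of the neutral control wells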
PGC1a acetyl inh = inhibitors of PGC1a acetylation signal, primary screen, cell-based, U2OS, AlphaScreen, inhibitor mode. AlphaScreen anti-acetyl-lysine; with virally co-expressed GCN5 acetyltransferase. inhibition, % at 15.6 µM. 350,000 tested, 0.17% active. AID 651687, 2012;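 active = every replicate shows inhibition of at least 40%; inconclusive = mean inhibition at least 40% but some replicate below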;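 note: 0% = neutral control wells and 100% = positive control wells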
GSIS activator = GLuc luminescence reporter in INS-1E cells, primary screen for activators of glucose-dependent secretion of insulin; AID 743287, 2014; activation, % at 16.6 µM; INS-1E GLuc reporter insulin secretion, 2-3 h; 370,000 tested, 0.61% active;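 active = lowest replicate activation of at least 40%, so every replicate reaches that level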;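 note: 0% = median of neutral control wells and 100% = median of IBMX positive control wells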
DENV2 CPE rescue = inhibitors of DENV2 cytopathic effect, primary screen, cell-based, plate reader, single concentration. AID 651640, 2012. CPE inhibition, % at 9.99 µM. 350,000 tested, 1.7% active. DENV2-infected cells, cytopathic effect rescue; in the data active = CPE inhibition above about 20%, passing the limit was not always enough; inconclusive = no clear call, values can overlap the other calls; tested in BHK-21 cells;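 note: 0% = median of neutral control wells and 100% = median of positive control wells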
rRNA inh HTS = reduced GFP signal of wild-type E. coli, primary screen, bacterial rRNA inhibitor project, GFP/RFP fluorescence, OD600, single point | AID 720706, 2013 | 350,000 tested, 1.6% active | GFP signal change (wild-type ribosome), % (test concentration not listed) | E. coli WT GFP vs humanized-ribosome RFP mutants, 24 h; stronger effect = lower value; DMSO median 0, no signal -100;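 active = significant combined selectivity score with lowered wild-type GFP, culture density cut under 30%, mutant RFP and density less affected; inactive = any of these conditions unmet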
ERAP1 HTS inh = human ERAP1 aminopeptidase inhibitors, primary screen, biochemical, single point, plate reader; Endoplasmic reticulum aminopeptidase 1 (Homo sapiens), Q9NZ08; recombinant ERAP1, Leu-AMC fluorescence, 60 min; inhibition, % at 10.7 µM; 340,000 tested, 0.15% active;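 active = mean replicate inhibition of at least 30%, or all replicates individually reaching that 30% level; inactive = mean below 30% and not every replicate reaching it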;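 note: 0% = neutral control wells and 100% = L-leucinethiol positive control wells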
Target sequence (Q9NZ08 whole entry, looked up): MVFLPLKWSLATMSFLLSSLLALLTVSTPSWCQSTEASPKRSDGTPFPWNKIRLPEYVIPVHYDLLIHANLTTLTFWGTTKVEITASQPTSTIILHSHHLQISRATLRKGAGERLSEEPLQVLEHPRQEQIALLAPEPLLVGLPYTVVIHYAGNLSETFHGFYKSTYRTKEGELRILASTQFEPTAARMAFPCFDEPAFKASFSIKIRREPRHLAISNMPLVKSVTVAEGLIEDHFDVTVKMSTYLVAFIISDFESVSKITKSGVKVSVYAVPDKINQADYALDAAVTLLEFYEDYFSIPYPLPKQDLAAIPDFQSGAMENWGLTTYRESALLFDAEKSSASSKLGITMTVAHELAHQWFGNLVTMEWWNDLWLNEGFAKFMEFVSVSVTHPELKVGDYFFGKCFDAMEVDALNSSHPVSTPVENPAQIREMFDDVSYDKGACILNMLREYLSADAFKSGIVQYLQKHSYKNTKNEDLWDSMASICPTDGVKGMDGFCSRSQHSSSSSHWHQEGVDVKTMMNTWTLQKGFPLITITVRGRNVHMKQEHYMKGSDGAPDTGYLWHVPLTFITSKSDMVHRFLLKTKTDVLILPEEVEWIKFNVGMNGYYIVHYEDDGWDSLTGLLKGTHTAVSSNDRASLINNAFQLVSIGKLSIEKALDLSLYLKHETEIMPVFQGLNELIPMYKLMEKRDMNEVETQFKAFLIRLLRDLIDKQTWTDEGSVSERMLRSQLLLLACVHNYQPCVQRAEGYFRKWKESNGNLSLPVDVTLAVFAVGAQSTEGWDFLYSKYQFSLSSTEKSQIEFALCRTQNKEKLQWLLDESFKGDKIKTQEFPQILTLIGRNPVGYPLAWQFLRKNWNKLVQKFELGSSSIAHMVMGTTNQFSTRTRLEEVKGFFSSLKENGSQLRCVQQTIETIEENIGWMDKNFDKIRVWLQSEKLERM
Starred values were filed as active, the others as inactive; ? = inconclusive; / = not tested or not shown. An excerpt weighted towards active compounds, which were near 3.2% of everything screened.

SMILES	CaV13 FRET inh	PGC1a acetyl inh	GSIS activator	DENV2 CPE rescue	rRNA inh HTS	ERAP1 HTS inh
Cc1noc(C)c1NC(=O)Nc1cccc2c1O[C@H](CN(C)C(=O)Nc1ccc(F)cc1)[C@@H](C)CN([C@H](C)CO)C2=O	/	0	7	/	0	/
CC(O)CNCc1cccc2ccccc12 (stereo not drawn)	/	5	/	/	/	/
COc1ccc(/C=N/NC(=O)CCSc2nc3ccccc3s2)cc1OC	-14	-2	54*	-4	0	-5
N#C[C@H]1[C@@H](c2ccc(C3=CCCCC3)cc2)[C@@H](CO)N1S(=O)(=O)c1cccc(F)c1	/	-2	6	92*	2	3
CC(C)C[C@@H](CN(N=O)[C@@H](Cc1ccccc1)CN(C)N=O)N(CCc1ccccc1)N=O	-6	6	3	-8	2	/
Cc1ccc(S(=O)(=O)NCCCNc2ccc([N+](=O)[O-])cc2)cc1	-6	-2	-19	12	-36	-1
O=C(Nc1ccccc1F)N1C[C@@H]2[C@H](c3ccccc31)[C@H](CO)N2C(=O)c1ccc(F)cc1	/	-4	0	35*	4	0
COc1ccccc1NC(=O)N[C@@H]1C=C[C@@H](CC(=O)N[C@@H](C)c2ccccc2)O[C@@H]1CO	/	1	-2	-3	-3	-1
OC[C@@H]1[C@@H](c2ccc(C#CC3CCCC3)cc2)[C@@H]2CN(CCC(F)(F)F)CCCCN12	/	-17	46*	5	-59	0
CC(=O)N1[C@H](C(=O)NCC2CC2)[C@@H](CO)[C@@H]2Cn3c(ccc(-c4ccccc4F)c3=O)[C@@H]21	/	-6	17	-3	-1	3
CC1=C(/C=C/C(C)=C/C=C/C(C)=C/CO)C(C)(C)CCC1	/	-4	/	122*	-1	1
CCOC(=O)c1cnc2ccc(C(=O)OC)cc2c1NCCCN1CCOCC1	-1	-2	7	-6	-21	1
COc1ccc(S(=O)(=O)N(C)C[C@H]2Oc3ccc(NC(=O)CCN4CCOCC4)cc3CC(=O)N([C@@H](C)CO)C[C@H]2C)cc1	/	2	12	2	0	2
CCOc1ccc(/C=C2\SC(=S)N(NS(=O)(=O)c3ccccc3)C2=O)cc1OC	-17	10	62*	0	-15	/
C[C@H](CO)N1C[C@H](C)[C@H](CN(C)C(=O)Nc2cccc3ccccc23)Oc2ccc(NC(=O)CCCN(C)C)cc2C1=O	/	-4	14	4	2	0
Cc1cccc(C)c1NC(=O)CN1CCN(C(=O)CN2C(=O)NC3(CCCCC3C)C2=O)CC1 (stereo not drawn)	-5	7	-5	25*	-2	14
CC(Sc1nc2ncc(Cl)cc2[nH]1)C(=O)Nc1ccc(C(N)=O)cc1 (stereo not drawn)	-6	3	-3	118*	14	-1
O=C1c2ccccc2C(=O)N1CC1CCN(Cc2ccc(OCCO)cc2)CC1	/	18	/	-4	/	2
COc1cc(C(=S)N2CCCCC2)ccc1OCC(=O)N1CCCC1	-5	3	-10	/	/	/
COc1ccccc1C(=O)NNC(=O)c1ccc2ccccc2c1O	-4	/	-3	-1	-16	-34
CCOc1ccc(N(CC(=O)Nc2ccc(Br)cc2)S(C)(=O)=O)cc1	-20	-29	-11	-4	-2	/
CC1CN(S(=O)(=O)c2cc(C(=O)NC(C)c3cccnc3)ccc2Cl)CC(C)O1 (stereo not drawn)	-15	-4	43*	-15	10	-1
CC=Cc1ccc2n(c1=O)C[C@@H]1[C@@H](CO)[C@H](C(=O)NCCC)[C@H]2N1C(=O)c1ccncc1 (mixture of isomers)	/	0	9	?	2	-3
CCC(=O)Nc1ccc2c(c1)C(=O)N(C)C[C@H](OC)[C@H](C)CN(C(=O)NC(C)C)[C@H](C)CO2	/	5	1	-6	3	1
COc1ccc(C(=O)Nc2ccc3nc(C)sc3c2)cc1OC	-6	4	12	0	-20*	5
SMILES	CaV13 FRET inh	PGC1a acetyl inh	GSIS activator	DENV2 CPE rescue	rRNA inh HTS	ERAP1 HTS inh
CCNC(=O)C[C@H]1CC[C@@H]2[C@H](COc3ccc(NC(=O)NC(C)C)cc3C(=O)N2C)O1	/	5	1	41*	4	1
Cc1cccc(/C=C/C(=O)c2ccc(NC3=NCCCS3)cc2)c1	-2	/	-19	4	-40	35*
CC(C)(O)C(O)COc1c2ccoc2cc2oc(=O)ccc12 (stereo not drawn)	/	-4	7	?	2	0
CSCCC1(C(=O)O)NC(c2ccccc2O)C2C(=O)N(C(C)C)C(=O)C21 (stereo not drawn)	39*	-7	1	7	1	/
CC(C)Sc1nc(SCC(=O)NCc2ccco2)c2c3c(sc2n1)COC(C)(C)C3	/	1	/	/	/	/
CCCCOC(=O)c1ccc(O)cc1	-12	8	5	-9	0	-3
CCCNC(=O)c1ccccc1NC(=O)COc1ccc(OC)cc1	-4	-4	57*	/	/	/
CO[C@@H]1CN(C)C(=O)c2ccc(NC(=O)NC(C)C)cc2OC[C@@H](C)N(Cc2cncnc2)C[C@H]1C	/	11	-2	/	0	/
COc1ccc(-n2c(=S)[nH]c3cc(C(=O)Nc4ccc(OC)c(OC)c4)ccc3c2=O)cc1	-8	-1	76*	/	/	/
Cc1ccc(NCc2nnc(SCC(=O)c3ccc4c(c3)OCCO4)o2)c(C)c1	-8	10	-2	-7	-36*	1
C[C@H](CO)N1C[C@H](C)[C@H](CN(C)Cc2ccc(C(=O)Nc3ccccc3N)cc2)Oc2c(NS(=O)(=O)c3cn(C)cn3)cccc2C1=O	/	-2	5	34*	3	-2
CC(=O)N1CCN(C(=O)COC(=O)COc2c(C)cc(C)cc2C)CC1	-4	3	-3	84*	4	-3
CC(=O)Nc1ccc(Nc2nc(-c3c(C)nc4ccccn34)cs2)cc1	-2	6	49*	-2	-12	/
CCCNC(=O)N1CC2(C1)[C@H](c1ccccc1)[C@H](CO)N2CC1CCOCC1	/	-13	0	6	6	6
